Some test systems named below: DU-145 prostate; K-562 leukemia; MALME-3M melanoma; MDA-MB-231 breast; RXF 393 renal; SF-268 CNS; SF-295 CNS; SF-539 CNS; UACC-257 melanoma; M14 melanoma.
Common to all, as to assay: NCI-60 one-dose screen, 48 h (100 = growth as untreated, 0 = no growth, -100 = all killed)
What all share (settings): 10 µM unless noted

Several values for one entry are separate records, joined by “and”; a condition that tells them apart may be missing. Equal values may be shown once. Compounds without any hit were thinned out: in the full panel of roughly 83,000, 20% have a hit.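 For each line, cells grew in 96-well plates with the test compound present at a single concentration for 48 hours.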 Activity calls are given as the source filed them. The calls were made as follows: active = growth percent below 10; inactive = the rest.

`Oc1nc(NCCc2ccccc2)sc1/C=C1\C=Nc2ncccc21`: the growth was 15.3% (inactive) and 20.7% (inactive) in the experiment with DU-145 prostate; 28.5% (inactive) and 29.9% (inactive) in the experiment on K-562 leukemia; 44.8% (inactive) and 30.6% (inactive) in the experiment with MALME-3M melanoma; 25.9% (inactive) and 25.5% (inactive) in the experiment with MDA-MB-231 breast; -30.1% (active) and -20.2% (active) with RXF 393 renal; 8.87% (active) and 10.4% (inactive) in the experiment with SF-268 CNS. Moreover, the growth with SF-295 CNS is 18.7% (inactive) and 22.6% (inactive); in the experiment with SF-539 CNS, -37.2% (active) and 0.397% (active); in the experiment with UACC-257 melanoma it was -1.71% (active) and 14.6% (inactive); in the experiment on M14 melanoma, 31.7% (inactive) and 29.9% (inactive).

On to `CN(C)CCCN1c2ccccc2Sc2ccc(Cl)cc21`, for which the growth with DU-145 prostate is 101% (inactive) and 113% (inactive) and 111% (inactive); with K-562 leukemia it was 51.6% (inactive) and 120% (inactive) and 58.2% (inactive); in the experiment on MALME-3M melanoma, 90.2% (inactive) and 111% (inactive) and 76.7% (inactive); with MDA-MB-231 breast, 67.7% (inactive) and 108% (inactive) and 72.3% (inactive); in the experiment with RXF 393 renal, 52% (inactive) and 84.6% (inactive) and 82% (inactive); in the experiment on SF-268 CNS, 83% (inactive) and 104% (inactive) and 83.6% (inactive). Moreover, the growth in the experiment on SF-295 CNS is 95.3% (inactive) and 160% (inactive) and 81% (inactive); with SF-539 CNS, 90.5% (inactive) and 98.8% (inactive) and 88.8% (inactive); in the experiment with UACC-257 melanoma, 78% (inactive) and 106% (inactive) and 115% (inactive); in the experiment on M14 melanoma, 31% (inactive) and 102% (inactive) and 81% (inactive).

For `CC(=O)NC(Cc1ccccc1)C(=O)Oc1ccc2ccccc2c1` (stereo not given), the growth is 107% (inactive) and 109% (inactive) in the experiment with DU-145 prostate; 106% (inactive) and 113% (inactive) in the experiment on K-562 leukemia; 109% (inactive) with MALME-3M melanoma; 104% (inactive) and 103% (inactive) with MDA-MB-231 breast; 113% (inactive) and 115% (inactive) in the experiment on RXF 393 renal; 100% (inactive) with SF-268 CNS. The growth was 113% (inactive) in the experiment with SF-295 CNS; 91.6% (inactive) and 90% (inactive) with SF-539 CNS; 104% (inactive) and 116% (inactive) with UACC-257 melanoma; 109% (inactive) and 118% (inactive) in the experiment on M14 melanoma.

In the case of `Cc1ncsc1CCO`, the growth with DU-145 prostate was 112% (inactive) and 105% (inactive); in the experiment on K-562 leukemia, 103% (inactive) and 108% (inactive); in the experiment with MALME-3M melanoma, 118% (inactive) and 86.2% (inactive); in the experiment on MDA-MB-231 breast it was 103% (inactive) and 105% (inactive); with RXF 393 renal, 99% (inactive) and 133% (inactive); in the experiment on SF-268 CNS it was 101% (inactive) and 94.3% (inactive). Also, the growth was 101% (inactive) and 100% (inactive) in the experiment with SF-295 CNS; 111% (inactive) and 99.6% (inactive) in the experiment with SF-539 CNS; 106% (inactive) and 92.9% (inactive) in the experiment with UACC-257 melanoma; 107% (inactive) and 95.3% (inactive) in the experiment with M14 melanoma.

As to `N#C/C(=C1C=C/C(=N/O)C(Br)=C/1)c1ccccc1`, the growth in the experiment with DU-145 prostate is -13.1% (active); in the experiment on K-562 leukemia, 9.55% (active); with MALME-3M melanoma it was 67.4% (inactive); with MDA-MB-231 breast, 28.1% (inactive); in the experiment with RXF 393 renal, 17% (inactive); in the experiment on SF-268 CNS it was 18.8% (inactive). The growth with SF-295 CNS was -8.83% (active); in the experiment with SF-539 CNS, -26% (active); with UACC-257 melanoma, 44.1% (inactive); in the experiment with M14 melanoma it was 31.9% (inactive).

As to `O=C(CN1CCOCC1)N1CCOCC1`, the growth is 120% (inactive) and 117% (inactive) in the experiment with DU-145 prostate; 102% (inactive) and 108% (inactive) in the experiment on K-562 leukemia; 90.6% (inactive) in the experiment on MALME-3M melanoma; 108% (inactive) and 98.1% (inactive) in the experiment with MDA-MB-231 breast; 126% (inactive) and 119% (inactive) in the experiment with RXF 393 renal; 108% (inactive) and 115% (inactive) in the experiment on SF-268 CNS. For the same compound, the growth was 113% (inactive) and 104% (inactive) with SF-295 CNS; 111% (inactive) and 101% (inactive) in the experiment on SF-539 CNS; 107% (inactive) and 106% (inactive) in the experiment on UACC-257 melanoma; 97.4% (inactive) and 106% (inactive) in the experiment on M14 melanoma.

Take `CC(=O)Nc1cccc2c1CCCC2`: the growth in the experiment with DU-145 prostate was 107% (inactive) and 101% (inactive); with K-562 leukemia, 109% (inactive) and 110% (inactive); in the experiment on MALME-3M melanoma it was 103% (inactive) and 95.5% (inactive); in the experiment with MDA-MB-231 breast, 115% (inactive) and 110% (inactive); in the experiment with RXF 393 renal it was 101% (inactive); in the experiment on SF-268 CNS, 95.6% (inactive) and 103% (inactive). Besides, the growth with SF-295 CNS is 94.9% (inactive) and 100% (inactive); in the experiment on SF-539 CNS it was 107% (inactive) and 97.8% (inactive); with UACC-257 melanoma, 67.1% (inactive) and 102% (inactive); in the experiment on M14 melanoma, 94.5% (inactive) and 101% (inactive).

As for `O=C(Nc1cccc(Cl)c1)c1cc2ccccc2cc1O`, the growth was 22.1% (inactive) and 25.1% (inactive) in the experiment with DU-145 prostate; 25.8% (inactive) and 10.5% (inactive) in the experiment on K-562 leukemia; 2.77% (active) and -9.95% (active) in the experiment with MALME-3M melanoma; 27% (inactive) and -1.46% (active) with MDA-MB-231 breast; 18% (inactive) and 33% (inactive) in the experiment with RXF 393 renal; 21.2% (inactive) and 24.4% (inactive) in the experiment on SF-268 CNS. Moreover, the growth in the experiment on SF-295 CNS is 13.5% (inactive) and 62.2% (inactive); in the experiment on SF-539 CNS, 28.4% (inactive) and 11.7% (inactive); in the experiment on UACC-257 melanoma it was 5.37% (active) and -16.3% (active); with M14 melanoma, 48.4% (inactive) and 18.2% (inactive).

Take `O=C(N/N=C/c1cccc2ccccc12)C1CC1`: the growth with DU-145 prostate was 128% (inactive) and 120% (inactive); in the experiment on K-562 leukemia, 92.3% (inactive) and 114% (inactive); with MALME-3M melanoma, 110% (inactive); in the experiment with MDA-MB-231 breast, 95.4% (inactive) and 91.3% (inactive); in the experiment on RXF 393 renal it was 111% (inactive) and 110% (inactive); with SF-268 CNS, 115% (inactive) and 104% (inactive). In addition, the growth was 118% (inactive) and 92.9% (inactive) with SF-295 CNS; 111% (inactive) and 102% (inactive) with SF-539 CNS; 103% (inactive) and 100% (inactive) in the experiment with UACC-257 melanoma; 110% (inactive) and 108% (inactive) with M14 melanoma.

With `Nc1ncnc2c1ncn2C1CC(O)C(CO)O1` (stereo not given), the growth was 125% (inactive) and 118% (inactive) with DU-145 prostate; 116% (inactive) and 96.6% (inactive) in the experiment with K-562 leukemia; 220% (inactive) and 110% (inactive) in the experiment on MALME-3M melanoma; 112% (inactive) and 119% (inactive) in the experiment on MDA-MB-231 breast; 109% (inactive) in the experiment on RXF 393 renal; 116% (inactive) and 107% (inactive) in the experiment with SF-268 CNS. Moreover, the growth in the experiment on SF-295 CNS is 82.6% (inactive) and 95% (inactive); in the experiment with SF-539 CNS, 89.6% (inactive) and 121% (inactive); in the experiment with UACC-257 melanoma it was 102% (inactive); in the experiment with M14 melanoma it was 113% (inactive) and 103% (inactive).

Consider `O=C1OC2(c3ccccc31)c1ccc(O)c(O)c1Oc1c2ccc(O)c1O`, for which the growth in the experiment on DU-145 prostate is 116% (inactive) and 119% (inactive); in the experiment with K-562 leukemia it was 115% (inactive) and 92.6% (inactive); in the experiment on MALME-3M melanoma, 126% (inactive) and 114% (inactive); in the experiment with MDA-MB-231 breast it was 110% (inactive) and 108% (inactive); with RXF 393 renal, 102% (inactive) and 120% (inactive); with SF-268 CNS, 108% (inactive) and 114% (inactive). Further, the growth with SF-295 CNS was 110% (inactive) and 130% (inactive); with SF-539 CNS, 108% (inactive) and 125% (inactive); with UACC-257 melanoma it was 106% (inactive); in the experiment on M14 melanoma, 113% (inactive).

Take `Cc1cc(C)c(N)c(Br)c1`: the growth in the experiment on DU-145 prostate was 122% (inactive) and 109% (inactive); in the experiment with K-562 leukemia, 107% (inactive) and 96.5% (inactive); with MALME-3M melanoma it was 105% (inactive) and 95.4% (inactive); in the experiment on MDA-MB-231 breast, 112% (inactive) and 98.8% (inactive); in the experiment on RXF 393 renal, 116% (inactive) and 103% (inactive); in the experiment with SF-268 CNS, 105% (inactive) and 103% (inactive). In addition, the growth in the experiment on SF-295 CNS is 127% (inactive) and 110% (inactive); with SF-539 CNS, 108% (inactive) and 92.9% (inactive); with UACC-257 melanoma, 106% (inactive) and 105% (inactive); with M14 melanoma, 103% (inactive).

Turning to `NC(=O)NO`, the growth with DU-145 prostate is 110% (inactive) and 56.7% (inactive); in the experiment with K-562 leukemia it was 113% (inactive) and 77% (inactive); in the experiment on MALME-3M melanoma, 102% (inactive) and 57.8% (inactive); in the experiment with MDA-MB-231 breast, 98.8% (inactive) and 84.4% (inactive); in the experiment with RXF 393 renal, 116% (inactive) and 25.5% (inactive); in the experiment on SF-268 CNS, 102% (inactive) and 70.4% (inactive). Moreover, the growth with SF-295 CNS was 99.4% (inactive) and 50.3% (inactive); in the experiment on SF-539 CNS, 104% (inactive) and 47.4% (inactive); in the experiment with UACC-257 melanoma, 102% (inactive) and 44% (inactive); in the experiment on M14 melanoma, 104% (inactive).

Consider `O=C1OC(Oc2ccc(Br)cc2)(c2ccccc2)c2ccccc21` (stereo not given), for which the growth was 97.1% (inactive) and 84.1% (inactive) in the experiment on DU-145 prostate; 70.1% (inactive) in the experiment with K-562 leukemia; 89.5% (inactive) in the experiment with MALME-3M melanoma; 86.4% (inactive) and 107% (inactive) in the experiment with MDA-MB-231 breast; 82.7% (inactive) and 82.3% (inactive) in the experiment with RXF 393 renal; 91.7% (inactive) and 76% (inactive) with SF-268 CNS. The growth with SF-295 CNS was 83.1% (inactive) and 82.3% (inactive); in the experiment with SF-539 CNS, 104% (inactive) and 98.5% (inactive); with UACC-257 melanoma, 88.5% (inactive) and 90.9% (inactive); with M14 melanoma, 96.4% (inactive) and 98.2% (inactive).

Regarding `Cc1ccc(-c2noc(CC(=O)c3ccc([N+](=O)[O-])cc3)n2)cc1`, the growth in the experiment on DU-145 prostate is 101% (inactive); in the experiment on K-562 leukemia it was 89.1% (inactive); in the experiment on MALME-3M melanoma, 110% (inactive); in the experiment with MDA-MB-231 breast it was 104% (inactive); in the experiment on RXF 393 renal, 102% (inactive); in the experiment on SF-268 CNS, 95.6% (inactive). Also, the growth in the experiment with SF-295 CNS is 99% (inactive); with SF-539 CNS it was 98.2% (inactive); in the experiment with UACC-257 melanoma it was 107% (inactive); in the experiment on M14 melanoma it was 96.5% (inactive).

The record behind these values is PubChem BioAssay (NCI).
